# Reference: PubChem BioAssay (Tox21)
# Inconclusive results are not listed. Active and inactive are the calls of the source. Calls come from the whole dose curve; as a rule, active = well fitted inhibition curve with a large enough effect in the repeat runs; inconclusive = weak or mixed curves; inactive = no such curve, though single readings can be large or run the other way.
# Test: qHTS assay to identify small molecule antagonists of the thyroid receptor (TR) signaling pathway (AID 743065); note: nearly all actives have a fitted effect of over 55% in size
# Settings: GH3.TRE-Luc, T3-stimulated luciferase inhibition, 23.5 h; series mostly up to 70.3 µM; activity, negative = inhibition: at the top concentration
# Description: U.S. Tox21 Program National Center for Advancing Translational Sciences [NCATS] NIH Chemical Genomics Center [NCGC] U.S. Environmental Protection Agency [EPA] National Institutes of Environmental Health Sciences [NIEHS] National Toxicology Program [NTP] U.S. Food and Drug Administration [FDA] Tox21 Assay Overview: Thyroid receptor (TR), a nuclear hormone receptor, plays an important role in development, proliferation, differentiation, metabolism, brain function, and cardiovascular system. […] To profile the Tox21 10K compound library in TR signaling, a cell-based GH3-TRE-Luc assay (GH3.TRE-Luc cell line, developed by the laboratory of Dr. Albertinka J. Murk, Wageningen University) was used to measure the inhibition of TR. GH3 (rat pituitary tumor) cells stably expressing a TR activity sensor consisting of two TR response elements and a luciferase reporter gene.
# Tox21 Assay Protocol Summary: GH3.TRE-Luc cells were dispensed at 1500 cells/4 uL/well into 1536-well white solid bottom plates using a Multidrop Combi dispenser (Thermo Fisher Scientific Inc., Waltham, MA). After the assay plates were incubated at 37 C for 4 hours, 23 nL of library compound or DMSO controls was transferred to the assay plates by a pintool station (Kalypsys, San Diego, CA), followed by addition of 1 ul of T3 (1 nM, final concentration in the wells) to stimulate TR transactivation. The assay plates were incubated at 37 C for 23.5 h, and then 1 uL of CellTiter-Fluor reagent (Promega, Madision, WI) of measuring cytotoxicity was added to each well using a Bioraptr Flying Reagent Dispenser (FRD) workstation (Beckman Coulter, Indianapolis, IN, USA). The plates were incubated at 37 C and 5% CO2 for additional 30 min, and fluorescence intensity was measured by a ViewLux plate reader (PerkinElmer, Shelton, CT). For measuring luciferase reporter gene activity, 4 uL of ONE-Glo Luciferase Assay reagent (Promega) was added to each well using a Bioraptr FRD (Beckman Coulter), followed by 30 min incubation at room temperature. The luminescence intensity of plates was recorded by a ViewLux plate reader (PerkinElmer, Shelton, CT).
# % is set by controls: 0 for no effect and ±100 for the full control effect.
Compound,"activity, negative = inhibition",Potency
CC1=CC[C@H](CC=O)C1(C)C,-5.59% (inactive),
C=CC(C)(O)CC/C=C(\C)CC (stereo not given),2.69% (inactive),
COC(/C=C(\C)CCC=C(C)C)OC,-0.183% (inactive),
C1CCN2C[C@@H]3C[C@@H](CN4CCCC[C@@H]34)[C@H]2C1,5.05% [at 32.5 µM] (inactive),
CC(Cl)COP(=O)(OCC(C)Cl)OCC(C)Cl (stereo not given),-20% (inactive),
CO[Si](CCCCl)(OC)OC,9.29% (inactive),
CCNC(=O)NCCCOc1cccc(CN2CCCCC2)c1,-11.6% (inactive),
Nc1ccnc(=O)[nH]1,13.1% (inactive),
O=S(=O)(O)SSS(=O)(=O)O,0% (inactive),
COCC(=O)Nc1c(I)c(C(=O)NCC(O)CO)c(I)c(C(=O)N(C)CC(O)CO)c1I (stereo not given),2.46% [at 32.5 µM] (inactive),
CCCOCCOCCOCCO,17.7% (inactive),
Nc1ccc(S(=O)(=O)NC(=O)c2ccccc2)cc1,2.23% [at 32.5 µM] (inactive),
Cc1ccccc1N1CCN(CCc2nnc3n2CCCC3)CC1,-0.0014% (inactive),
Cc1nc(C)nc(N2C[C@@H](C)N(c3ccnc([C@@H](C)O)n3)[C@@H](C)C2)n1,-7.54% (inactive),
C1=C\CC/C=C\CC/1,17.9% [at 95 µM] (inactive),
CC(=O)/C=C/c1ccco1,-0.281% [at 95 µM] (inactive),
CN(C)CCOCCN(C)CCO,10.7% (inactive),
O=C(O)/C=C/c1ccccc1,,inactive
CN[C@@H]1[C@@H](O)[C@@H](O[C@@H]2[C@H](O)[C@H](O[C@H]3OC(CN)=CC[C@H]3N)[C@@H](N)C[C@H]2N)OCC1(C)O (stereo not given in full),6.24% (inactive),
C[C@H]1O[C@H](O[C@H]2[C@H](O)[C@@H](O)[C@@H](O[C@H]3[C@H](O)[C@@H](O)[C@H](O)O[C@@H]3CO)O[C@@H]2CO)[C@H](O)[C@@H](O)[C@@H]1N[C@H]1C=C(CO)[C@@H](O)[C@H](O)[C@H]1O,12% (inactive),

Compound,"activity, negative = inhibition",Potency
CC(=O)OC(C(=O)c1ccccc1)c1ccccc1 (stereo not given),27.5% [at 95 µM] (inactive),
CCC(CO)CO,16.9% (inactive),
CCc1nccnc1C,8.64% (inactive),
CCC(C)(C)C1CCC(=O)CC1,4.88% (inactive),
CNC(=O)NC,12.7% [at 95 µM] (inactive),
COc1cccc2sc(N)nc12,-0.621% [at 95 µM] (inactive),
Cc1cc(C)cc([N+](=O)[O-])c1,0% [at 95 µM] (inactive),
O=C(O)C(=O)Nc1cccc(-c2nn[nH]n2)c1,4.41% (inactive),
CC(C)c1ccccc1O,0.218% (inactive),
CCOC(=O)CC(CC(=O)OCC)(OC(C)=O)C(=O)OCC,8.06% (inactive),
c1ccc(CNc2ncnc3nc[nH]c23)cc1,-11.9% (inactive),
O=C(c1ccc2c(c1)C(=O)OC2=O)c1ccc2c(c1)C(=O)OC2=O,0% (inactive),
CCC(=O)c1ccc(O)cc1,11.4% (inactive),
CN(C1CCCCC1)S(=O)(=O)c1ccccc1N,14.6% (inactive),
Cc1ccccc1OCC1CO1 (stereo not given),-5.71% [at 95 µM] (inactive),
FC(F)(F)/C(=N\OCC1OCCO1)c1ccc(Cl)cc1,-8.7% (inactive),
CCCCCCCCCCC,14.5% (inactive),
CCN(Cc1cccc(S(=O)(=O)O)c1)c1ccccc1,-14.5% (inactive),
CCCCCCCCCOCC1CO1 (stereo not given),0.0591% [at 95 µM] (inactive),
O=S(=O)(O)CCO,5.38% [at 95 µM] (inactive),
